According to PubChem BioAssay AID492952 (Southern Research Specialized Biocontainment Screening …, 2010):
Screen size: about 2,300 compounds; about 1,500 (65%) were called active. So high a share suggests a set chosen from earlier hits. The list shows a part of the results. Measured potencies and affinities stand elsewhere. Unmarked numbers belong to inactive results. The rule behind the calls is not given here.

Experiment: replicating M. tuberculosis growth inhibition, dose response, non-replicating M. tuberculosis project, H37Rv (AID 492952);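 note: Mycobacterium tuberculosis grown in culture; growth inhibition read after a week of incubation; 0% = bacteria alone untreated and 100% = bacteria with high antibiotic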
Details: series mostly up to 50 µM; inhibition: at the top concentration

Compound | inhibition [%]
Cc1cc(C)n(-c2ccc(C(=O)OCC(=O)Nc3cc(Cl)ccc3[N+](=O)[O-])cc2)n1 | 0.57
COC(=O)C1=C(C)N(CC2CC2)C(=NCc2cccc(Cl)c2)N[C@H]1c1ccccc1 | 16.6
CCCC(C)C(=O)Nc1ccc(Cl)cn1 (stereo not given) | 1.28
CC(C(=O)OCC(=O)c1ccccc1)N1C(=O)C2C3CCC(C3)C2C1=O (stereo not given) | -2.54
CC(Cc1ccccc1Sc1ccccc1)N(C)C (stereo not given) | 5.59
CN1CCN(/N=C/c2ccc(-c3ccc([N+](=O)[O-])cc3Cl)o2)CC1 | 1.44
Cc1ccc(-c2ccc(/C=N/NC(=O)CN3CCCC3)o2)cc1Cl | 8.7
COc1ccc(Cl)cc1N=Cc1c(O)c2ccccc2oc1=O | 2.85
COc1ccccc1-n1c(=O)oc2ccc(Cl)cc2c1=O | 0.52
O=C(N/N=C\c1ccccc1OCc1ccccc1)c1ccco1 | 2.01
O=C(N[C@@H]1C[C@H]2CC[C@@H]1C2)c1ccco1 | -3.89
Cc1ccc(C(=O)NCCOc2cccc(C)c2)cc1 | 10.5
O=C1CC(N2CCN(Cc3ccccc3)CC2)C(=O)N1CCc1ccccc1 (stereo not given) | -2.14
CCN1CCN(C(=O)CN(Cc2ccccc2)S(C)(=O)=O)CC1 | 3.47
O=C(NCc1ccccc1CN1CCCC1)c1cc2ccccc2o1 | -1.3
CCCCNC(=O)N1CCc2ccccc2C1 | 2.06
O=C(CCS(=O)(=O)Cc1ccccc1)Nc1ncc([N+](=O)[O-])s1 | 6.12
O=C(N/N=C/c1c(O)ccc2ccccc12)c1ccc(Br)o1 | -8.28
CCCCN(C)C(=O)c1cc2cc3ccc(OC)cc3nc2s1 | 13.3
O=C(CNC(=O)c1ccccc1F)OCc1csc(-c2ccccc2)n1 | 0.12
CCCOC(=O)c1ccc(OC(=O)c2ccco2)cc1 | 12
O=C(NCC1CCCCC1)c1ccco1 | -0.2
C/C(=N/NC(=O)c1cccc(C)c1)c1c(O)cc(C)oc1=O | 17.8
COc1cccc(NC(=O)c2ccc(-c3ccc([N+](=O)[O-])cc3)o2)c1 | 24.3

Compound | inhibition [%]
O=C(Nc1ncc([N+](=O)[O-])s1)c1cccs1 | 6.4
O=C1/C(=C\c2ccco2)SC(=S)N1c1ccc(O)cc1 | 8.77
Cc1ccccc1C(=O)NNc1ccc([N+](=O)[O-])cc1 | -3.91
Cc1c(Cl)cccc1NC(=O)C1COc2ccccc2O1 (stereo not given) | 6.98
O=C(NNC1=C(C(=O)C(F)(F)F)CCC1)c1ccccc1Cl | 5.77
O=C(COc1ccc2ccccc2c1)N1CCCC1 | -4.79
O=C(c1cccc2cccc(O)c12)N1CCCCC1 | 7.84
Cc1ccc(C(=O)N/N=C/c2cccc3ccccc23)cn1 | -2.22
CCN(CC)CCSc1nnc2c3cc(C)ccc3n(Cc3ccccc3)c2n1 | 27
Cc1ccc(NC(=O)C2CC2c2ccccc2)cc1 (stereo not given) | -6.03
N#Cc1ccc(CSc2nnc(-c3cccnc3)o2)cc1 | 2.49
Cc1nnc(SCCC(=O)Nc2ccc(Cl)cc2)o1 | 0
O=C(CCSc1nnc(-c2ccncc2)o1)Nc1cccc(Cl)c1 | 22.7
CCOC(=O)CN1NC2(CCC(C)CC2)NC1=S (stereo not given) | 1.45
O=c1c2c([N+](=O)[O-])cc([N+](=O)[O-])cc2sn1-c1ccc(Br)cc1 | -3.61
Cc1nc2ccc(Cl)cc2nc(C)/c1=N\O | 18.5
O=[N+]([O-])c1ccc2nc(SCc3cn4cc(Cl)ccc4n3)[nH]c2c1 | -1.37
O=c1c2cc(Cl)ccc2nc(-c2ccccc2Cl)n1O | 2.14
O=C(NNc1nc2ccccc2s1)c1ccc(F)cc1 | 10.5
CC(C)CCC1=NN(C(=O)c2ccco2)C(O)(C(F)(F)F)C1 (stereo not given) | -0.92
CCOC(=O)C1(CC2CCCCO2)CCN(Cc2nccn2-c2ccc(OC)cc2)CC1 (stereo not given) | 3.85
CCCCNS(=O)(=O)c1ccc(OCC(=O)OC)cc1 | 0.69
NNC(=O)COc1cccc(Oc2ccccc2)c1 | 11.4
COC(=O)c1ccc(OCC(=O)c2cccc(OC)c2)cc1 | 1.08

Compound | inhibition [%]
C=CCOC(=O)c1ccc(-n2cnc(C)n2)nc1 | 18.1
CCn1cc(/C=N\NC(=O)c2ccc(F)cc2)cn1 | -0.27
O=C(c1cc(F)ccc1F)C1CCCN(Cc2ccc3nonc3c2)C1 (stereo not given) | 6.97
Cc1ccc(NC(=S)C2=C(O)c3sccc3N(C)S2(=O)=O)cc1 | 1.4
COc1ccc(CC(=O)Nc2nccs2)cc1OC | -15.2
O=C(Nc1sc2c(c1C(=O)O)CCCCC2)c1ccccc1F | 1.46
N#Cc1ccsc1NC(=O)c1ccc(Cl)c([N+](=O)[O-])c1 | -1.52
O=C1NC(=O)N(Cc2ccco2)C(=O)/C1=C\c1cccn1CCOc1ccc(Cl)cc1 | -2.12
CCCCCOc1ccc(CSC2=NCCN2)cc1[N+](=O)[O-] | 3.34
Cc1cc(Br)ccc1OCCCCN1CCC(C)CC1 | 13.3
C=CCN(CC=C)CC(=O)Nc1ccc(S(N)(=O)=O)cc1 | -1.05
NC(=O)CN1CCN(C2CC(=O)N(CCc3ccccc3)C2=O)CC1 (stereo not given) | -0.23
COC(=O)c1cccc(COC(=O)c2cc3ccccc3oc2=O)c1 | 5.68
O=C(COC(=O)C1CC2C=CC1C2)Nc1ccccc1 (stereo not given) | -4.32
O=c1oc2ccccc2c2c1nnn2CCO | 4.47
CCC(C)n1c(=S)[nH]c2ccccc2c1=O (stereo not given) | 10.9
CCOC(=O)c1sc(NC(=O)CCN2CC(C)OC(C)C2)c(C(=O)OCC)c1C (stereo not given) | -3.06
OCC1(CCOc2ccccc2)CCN(Cc2cc(Cl)ccc2O)CC1 | -8.49
O=[N+]([O-])c1ccc2nc(SCc3cn4ccccc4n3)[nH]c2c1 | -0.45
O=[N+]([O-])c1ccc(-c2nc3ccc([N+](=O)[O-])cc3[nH]2)cc1 | 8.42
c1ccc(OCc2nn3c(-c4ccccn4)nnc3s2)cc1 | 10.3
C/C(=N/NC(=O)c1cc2ccccc2cc1O)C1C(=O)c2ccccc2C1=O | -4.56
O=C(NCC1CCCCC1)c1ccc([N+](=O)[O-])cc1 | -4.51
Oc1ccc2cc(Br)ccc2c1CN1CCCC1 | -13.2

Compound | inhibition [%]
Nc1c(Cl)cc(Cl)cc1C(=O)OCC(=O)N1CCCC1 | -1.22
O=C(CCSc1ccc(Cl)cc1)NC1CCCC1 | 6.09
O=C(COC(=O)c1ccc(Br)o1)NC1CCCCC1 | 15.1
CCCOC(=O)NC1CCS(=O)(=O)C1 (stereo not given) | -8.04
CCCCN(C/C=C/c1ccccc1OC)Cc1ccccc1 | 4.31
CCOC(=O)C1CCN(Cc2ccc(-c3ccccc3)cc2)CC1 | -1.35
CC(C)N=C1SC(CC(=O)Nc2ccccc2)C(=O)N1C(C)C (stereo not given) | -8.82
O=C(COC(=O)c1ccccc1Br)Nc1ccccc1F | 9.48
Fc1ccc(-c2nnc(-c3ccc(F)cc3)o2)cc1 | -2.38
CCOC(=O)C1=C(C)NC(=O)NC1c1ccc(-c2ccc(F)cc2)o1 (stereo not given) | 10.4
CCC(C)(C)NC(=O)c1ccc(Br)o1 | -1.76
CCC(=O)c1ccc(OC(=O)c2ccc(Br)o2)cc1 | 9.11
O=C(NC1CCCC1)c1nc2c(nnn2Cc2cccc(Cl)c2)c(=O)[nH]1 | 18.1
COc1ccc(O)c(C(=O)CC(=O)c2ccc(F)cc2)c1 | 23.9
NC(=O)c1cccnc1Nc1cccc(F)c1 | 4.49
c1ccc(-c2noc(CC3CCCCC3)n2)nc1 | -1.22
Sc1oc(-c2ccccc2)cc1C=Nc1ccccc1 | 0.97
COc1ccc(NC(=O)CO/N=C2/CCCc3nonc32)c(OC)c1 | -3.53
O=C(N/N=C/c1cc(Br)cc(Br)c1O)c1cccc(N2CCCC2=O)c1 | 3.22
O=C(N/N=C/c1ccccc1O)c1cccc(C(F)(F)F)c1 | 14.5
CCCNC(=O)OCC12CC3CC(CC(C3)C1)C2 | -7.66
O=C(COC(=O)c1ccccc1)NC12CC3CC(CC(C3)C1)C2 | -0.01
CCCCCCCC(=O)N/N=C(\C)c1ccc(O)cc1O | -8.78
CSC1=N/C(=C\c2ccc(Br)o2)C(=O)S1 | 5.39

Compound | inhibition [%]
O=C(NNC1CC(=O)N(c2ccccc2)C1=O)c1ccco1 (stereo not given) | -0.27
CC(=O)Nc1cccc(-c2nc3ccccc3c(=O)o2)c1 | 7.03
O=C(N/N=C/c1cn[nH]c1-c1ccccc1)c1ccco1 | 1.45
N[C@@H](Cc1ccccc1)c1nnc(SC/C=C/c2ccccc2)o1 | 7.63
O=C(NCCc1ccccc1)c1nc(-c2cccs2)no1 | 2.65
O=[N+]([O-])c1cncc([N+](=O)[O-])c1Nc1cccc(O)c1 | 28.7
O=S(=O)(NCc1cccnc1)c1ccc(Cl)c(Cl)c1Cl | -3.75
Clc1ccc(SCCOCCN2CCc3ccccc3C2)cc1 | 4.11
Clc1ccc(OCCCCN2CCc3ccccc3C2)cc1 | 15.9
CC1=NN(C(=O)c2ccccc2Cl)C(O)(c2ccccc2)C1 (stereo not given) | 1.28
CC1=NN(C(=O)c2ccccc2)C(O)(c2ccc(Br)cc2)C1 (stereo not given) | 27.1
CCc1ccc(N2C(=O)CC(N3CCC(C(=O)OC)CC3)C2=O)cc1 (stereo not given) | 0.16
CCCCCCOc1ccc(N2C(=O)CC(N3CCN(C(=O)c4ccco4)CC3)C2=O)cc1 (stereo not given) | -5.2
COc1ccc(OC(=O)C2CC(=O)N(c3ccc(C)cc3)C2)cc1 (stereo not given) | 25.1
CCOc1ccc(N2CC(=O)Nc3ccccc3NCC2=O)cc1 | 5.63
CCCOc1ccc(N2C(=O)CC(N3CCCC(C(=O)N4CCCC4)C3)C2=O)cc1 (stereo not given) | -0.96
C#CCOc1coc(COC(=O)c2ccccc2)cc1=O | -6.59
CSC1=N/C(=C\c2ccc3c(c2)OCO3)C(=O)S1 | -2.2
O=C1CC(N2CCC(c3nc4ccccc4o3)CC2)C(=O)N1 (stereo not given) | -3.04
NC(=O)/C(=N\OC(=O)c1ccco1)c1nc(-c2ccc(Br)cc2)cs1 | 7.99
Cc1[nH]n(-c2ccccc2)c(=O)c1C=Nc1cnc2ccccc2c1 | 0.8
C/C(=N\NC(=O)CCc1ccccc1)C1C(=O)c2ccccc2C1=O | 2.42
CC(C)(C)c1ccc(S(=O)(=O)NNC(=O)c2cc3ccccc3[nH]2)cc1 | -2.17
Cc1ccc(S(=O)(=O)NCc2ccc(C(=O)NCCCN3CCC(Cc4ccccc4)CC3)cc2)cc1 | 8.86
